FBW7 activator: human FBW7 E3 ligase activation, primary screen | hit rate 0.13% among 650,000 | Q969H0 | normalized activity (activation), % at 26.1 µM | AlphaScreen FBW7–phospho-cyclin E peptide binding, activator screen | AID 1259310; in the data active = normalized activity above about 1.9%;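 note: purified mutant Fbw7 with reduced substrate affinity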
TEAD-YAP inh: TEAD-YAP interaction inhibition; inhibition, % at 9.12 µM; HEK-TIYL cells, TEAD-Gal4/YAP UAS-luciferase luminescence; AID 1259422; hit rate 1.4% among 640,000; in the data active = inhibition above about 32%
GPR151 activ: human GPR151 activation | Q8TDV0 | PathHunter beta-arrestin GPR151 cells, luminescence | activation, % at 11.2 µM | hit rate 1% among 650,000 | AID 1508602; in the data active = activation above about 4.9%
Target sequence (Q8TDV0 whole entry, looked up): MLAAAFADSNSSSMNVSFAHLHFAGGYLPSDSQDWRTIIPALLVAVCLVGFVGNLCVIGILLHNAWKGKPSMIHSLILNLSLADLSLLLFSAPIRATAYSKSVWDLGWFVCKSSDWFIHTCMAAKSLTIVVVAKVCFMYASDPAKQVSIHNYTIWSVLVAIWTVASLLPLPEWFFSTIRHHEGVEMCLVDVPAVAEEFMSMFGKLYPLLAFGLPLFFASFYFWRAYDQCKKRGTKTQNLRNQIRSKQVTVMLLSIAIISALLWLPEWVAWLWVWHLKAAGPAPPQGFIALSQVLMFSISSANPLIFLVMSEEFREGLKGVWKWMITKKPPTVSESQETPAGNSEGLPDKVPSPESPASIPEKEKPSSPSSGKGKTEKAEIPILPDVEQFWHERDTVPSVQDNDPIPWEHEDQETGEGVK
MITF inh: human MITF inhibition, primary screen; O75030; AlphaScreen MITF homodimerization, bead proximity signal; inhibition, % at 2.6 µM; hit rate 0.91% among 650,000; AID 1259374; in the data active = inhibition above about 50%
MITF inh conf: human MITF inhibition, confirmation; AlphaScreen MITF homodimerization, biotin/His-MITF beads; inhibition, % at 2.6 µM; AID 1259372; hit rate 16% among 4,700; shares compounds with MITF inh;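 active = inhibition above a cutoff derived from the DMSO control wells, cut at about 28% in these data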;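 note: inhibitors lower the bead chemiluminescence by keeping MITF from dimerizing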
AlphaScreen DR: optically interferes with AlphaScreen signal in dose response; hit rate 6% among 480; AID 1259373; shares compounds with MITF inh; AlphaScreen optical interference counterscreen, cell-free; IC50, µM; call rule not given here
AlphaScreen intf2: AlphaScreen optical interference, counter-screen. shares compounds with MITF inh. LysRS AlphaScreen counterscreen, signal interference, triplicate. inhibition, % at 2.6 µM. hit rate 7.6% among 4,700;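 active = inhibition above a cutoff derived from the DMSO control wells, cut at about 30% in these data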
Hits are given with their value; n = inactive; x = no result given; ! = a repeat was not active. Most compounds without a hit are left out; they make up all but 3.5% or so of the library.

SMILES	FBW7 activator	TEAD-YAP inh	GPR151 activ	MITF inh	MITF inh conf	AlphaScreen intf2	others
CCN(CC)CC(O)CNCc1ccc(Cl)cc1 (centres undefined)	n	n	n	54	n	n
O=C1NC(c2ccccc2)=C([N+](=O)[O-])C(c2cccc(F)c2)N1 (centres undefined)	n	n	n	76	n	n
CCOc1ccc(OCCCNC(C)(C)C)cc1	n	n	n	69	n	n
COc1ccc(CN2CCN(Cc3ccc(Cl)cc3)CC2)c(OC)c1	n	n	n	61	n	n
CCCCCC(=O)NNC(=O)c1ccc(-c2ccccc2)cc1	n	n	n	76	n	n
CCc1ccccc1Nc1nc(-c2cccc(NC(C)=O)c2)cs1	n	n	n	53	n	n
Nc1ccc(-c2nc3cc([N+](=O)[O-])ccc3o2)cc1	n	n	n	n	x	x
COc1ccc2oc(=O)c(-c3nnc(-c4ccc(Cl)cc4)o3)cc2c1	n	n	n	83.9	n	n
COc1ccc(NC(=O)CC2S/C(=N/N=C3\CSC(=O)N3)NC2=O)cc1 (centres undefined)	n	n	n	82.5	61.6	100.3
CCc1ccc(C2=C(O)c3ccccc3C(=O)C2=O)cc1	n	n	n	n	x	x
CC1(C)C2CCC1(C)C(NCC(O)COCc1ccccc1F)C2 (centres undefined)	n	n	n	65	n	n
O=C(OC1CCCCC1=O)c1ccc(S(=O)(=O)NCc2ccco2)cc1 (centres undefined)	n	n	n	n	x	x
CN(C)/C=C/C=C/C=C/C(=O)c1ccc(C(=O)/C=C/C=C/C=C/N(C)C)cc1	n	n	n	84	68	n
COc1cccc(CN2CCN(C(=O)c3cccnc3)CC2)c1	n	n	n	70	n	n
CCOC(=O)c1c(-c2ccccc2)csc1NC(=O)c1ccco1	n	n	n	n	x	x
O=C1N[C@@H](Cc2ccccc2)C(=O)N2CCN(C(=O)NCc3ccccc3)C[C@H]12	n	n	n	77	74	n	AlphaScreen DR=n
CC1CCN(C2CCN(Cc3cccc(Cl)c3)CC2)CC1	n	n	n	57.1	n	n
O=S(=O)(c1ccc(Cl)s1)N1CCCCCC1	n	n	n	n	x	x
COc1cccc(C(=O)N2CCN(Cc3ccccc3Br)CC2)c1	n	n	n	65	n	n
Cc1ccc(NC(=O)c2nc[nH]c2C(=O)Nc2ccc(C)cc2)cc1	n	n	n	n	x	x
COc1ccc(NC(=O)CN2C(=O)CC(c3ccco3)Sc3ccccc32)cc1OC (centres undefined)	n	n	n	n	x	x
COCCn1c2c(c(=O)[nH]c1=O)C(c1ccccc1)C1=C(N2)c2ccccc2C1=O (centres undefined)	n	n	n	n	x	x
CC(Sc1nncs1)C(=O)NC1CCCc2ccccc21 (centres undefined)	n	n	n	n	x	x
COc1cc(OC)c(OC)cc1CN1CCN(CC2CC3C=CC2C3)CC1 (centres undefined)	n	n	n	57	n	n
O=C(CSc1ncccc1C(=O)O)c1ccc2ccccc2c1	n	n	n	n	x	x
SMILES	FBW7 activator	TEAD-YAP inh	GPR151 activ	MITF inh	MITF inh conf	AlphaScreen intf2	others
CCOC(=O)CNS(=O)(=O)c1ccc2[nH]cc(C(=O)O)c(=O)c2c1	n	n	n	52	n	n
COc1ccccc1CN1CCN(C2CCC(c3ccccc3)CC2)CC1 (centres undefined)	n	n	n	71	n	n
CC1CN2C(=O)Cc3c(S(=O)(=O)N4CCCC4)ccc(c32)S1 (centres undefined)	n	n	n	n	x	x
O=C(O)c1ccc(N2N=C(c3ccccc3)/C(=C\c3cccc([N+](=O)[O-])c3O)C2=O)cc1	n	n	n	n	x	x
Cc1cc(NC(=O)CSc2nc3ccccc3c(=O)n2CCC(=O)N2CCN(c3ccccc3)CC2)n[nH]1	n	n	n	n	x	x
O=C(O)c1cccc(NC(=S)N/N=C/c2ccccn2)c1	n	34.3	n	95.0	n	n
O=C(CN1CC(=O)N2CCCC2C1=O)NCc1ccccc1 (centres undefined)	n	n	n	n	x	x
COc1ccc(/C=C/c2nc3ccccc3s2)cc1S(=O)(=O)N1CCOCC1	n	n	n	n	x	x
Cc1cccc(CN(C)CCc2ccccn2)c1	n	n	n	69	n	n
C=CCN1C(=O)/C(=C\c2ccc(F)cc2)C(=O)NC1=S	n	n	n	n	x	x
Cc1cc(NC(=O)CN2CCCCC2)c2ccccc2n1	n	n	n	50.7	n	n
O=C(CCn1nnc2ccccc21)N/N=C\c1cc([N+](=O)[O-])ccc1O	n	n	n	n	x	x
Cc1cc(NC(=O)NC(=O)c2c(Cl)cccc2Cl)n[nH]1	n	n	n	n	x	x
CCOC(=O)CCCCC(=O)c1[nH]c(=O)[nH]c1C	n	n	n	115	118	99
COc1ccc(NC(=O)c2sc3nc4cc(C)ccc4cc3c2N)cc1OC	n	n	n	n	x	x
CN(C)c1ccc(NC(=O)CSc2ncccc2C(=O)O)cc1	n	n	n	64	75	n	AlphaScreen DR=n
C=CCc1cc(Cl)ccc1OCCNCCCOC	n	n	n	n	x	x
CCCCC(=O)Nc1sc2c(c1C(=O)OCC)CCCC2O (centres undefined)	n	n	n	n	x	x
CN(C)CCCNCC(=O)NN(c1ccccc1)c1ccccc1	n	n	n	63.6	n	n
COc1cccc(C(=O)N2CCN(Cc3ccccc3C(F)(F)F)CC2)c1	n	n	n	71	n	n
COc1cccc2c(SCC(=O)N/N=C/c3ccc(O)cc3O)cc(C)nc12	n	n	n	n	x	x
COC(=O)CSc1nc2ccc(N)cc2s1	n	n	n	63	n	n
CCOc1ccc(-n2c(=S)sc3c2nc(SCC(=O)Nc2ccc(OC)cc2OC)n2c4ccccc4nc32)cc1	n	n	n	n	x	x
CCOc1ccccc1CN1CCC(N2CCC(C)CC2)CC1	n	n	n	70.5	n	n
CC(=O)C(/C=N/NC(=O)c1ccccn1)=C(\C)O	n	n	n	59	33	57
SMILES	FBW7 activator	TEAD-YAP inh	GPR151 activ	MITF inh	MITF inh conf	AlphaScreen intf2	others
Cc1cc(C)n2nc(S(=O)(=O)N3CCCC(C(=O)O)C3)nc2n1 (centres undefined)	n	n	n	n	x	x
CCOc1ccc2nc(SCc3c(C(=O)OC)nnn3-c3nonc3N)sc2c1	n	n	n	n	x	x
CSCCC(NS(=O)(=O)c1ccccc1F)C(=O)O (centres undefined)	n	n	n	n	x	x
CN(C)S(=O)(=O)Nc1ccc(N2CCC(NCCc3cccs3)CC2)cc1	n	n	n	63	n	n
CCCn1c(=O)c2c(nc3n(-c4ccc(C(=O)OCC)cc4)c(C)cn23)n(C)c1=O	n	n	n	n	x	x
CC(C)(C)c1ccc(S(=O)(=O)Nc2ccc3oc4c(c3c2)CCCC4)cc1	n	n	n	n	x	x
CC(C)Cc1nnc(NC(=O)COc2ccc(Cl)cc2)s1	n	n	n	n	x	x
COc1ccc(CN2CCC(N3CCN(c4ccccc4)CC3)CC2)c(OC)c1	n	n	n	60	n	n
CCc1ccc(C(=O)COC(=O)CCC(=O)Nc2ccc([N+](=O)[O-])cc2)cc1	n	n	n	n	x	x
CC(C)CC(=O)N1CCN(Cc2ccncc2)CC1	n	n	n	65	n	n
O=[N+]([O-])c1ccc(CN2CCN(C3CCCC3)CC2)cc1	n	n	n	60.8	n	n
CCCOc1cccc(C(=O)Nc2ccc(Cl)c(NC(=O)c3ccccc3)c2)c1	n	n	n	n	x	x
CCOc1ccccc1OCCCNCCO	n	n	n	58	n	n

Compound activity as filed in PubChem.
